Compound activity as filed in PubChem BioAssay.
Most compounds without a hit are left out; they make up all but 2.9% or so of the library.
H9c2 protect – modulators protecting cardiomyocytes from myocardial damage; H9c2 cardiomyocytes, H2O2 injury protection, ATPLite, 2 h; protection from H2O2 cell death, % at 20 µM; hit rate 0.63% among 360,000; AID 588492;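 active means compounds giving at least 50% protection of heart cells from peroxide-induced death in the single-dose screen, raw or plate-pattern-corrected value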;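 further: 0% = DMSO wells with peroxide and 100% = DMSO wells without peroxide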
Myeloid diff 2 – compounds promoting myeloid differentiation | ER-HoxA9 myeloid progenitors, lysozyme-GFP differentiation, flow cytometry | calls only at 10 µM | hit rate 1% among 360,000;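 active means normalized GFP-positive differentiation at or above the plate's own cutoff, the solvent-only control mean plus 3 SD; inconclusive means no clear call, values can overlap the other calls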;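 further: cells exposed to compound for four days before flow analysis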
Rtt109 Vps75 – inhibitors of Candida albicans Rtt109/Vps75 histone acetyltransferase | purified Rtt109/Vps75, ThioGlo CoA-SH fluorescence, 4 h | hit rate 0.16% among 330,000 | Q5AAJ8 | inhibition, % at 34.9 µM;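 active means inhibition of at least 50% in every replicate; inconclusive means best replicate reaches 50% inhibition but some replicates fall short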
DAGLB inhibitor – diacylglycerol lipase beta (human) inhibition. hit rate 0.059% among 340,000. inhibition, % at 5.17 µM. AID 504411. HEK293T DAGLB membrane lysate, EnzChek fluorogenic substrate. Q8NCG7; in the data active means inhibition above about 34%;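 further: 0% = enzyme with vehicle and 100% = wells lacking enzyme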
HGIII-sPLA2 inh – Blocks human group III sPLA2 activity. Q9NZ20. QFRET BODIPY PC-A2 liposome hydrolysis, fluorescence. inhibition, % at 12.2 µM. hit rate 0.56% among 370,000. AID 743126;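 active means inhibition above mean plus 3 SD of compounds lying within the high and low control bounds, cut at about 19% in these data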;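 further: 0% = median of test compound wells and 100% = no enzyme DMSO wells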
ABHD5-PLIN5 inh – blocks binding of human ABHD5 to perilipin-5. AID 602281. inhibition, % at 4 µM. hit rate 0.78% among 360,000. Split G. princeps luciferase complementation, luminescence, 4 h. Q00G26+Q8WTS1;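 active means inhibition above the mean inhibition across every tested compound plus 3 SD, cut at about 22% in these data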;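 further: 0% = DMSO only wells and the 100% control is not disclosed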
Target sequence (Q00G26 whole entry, looked up): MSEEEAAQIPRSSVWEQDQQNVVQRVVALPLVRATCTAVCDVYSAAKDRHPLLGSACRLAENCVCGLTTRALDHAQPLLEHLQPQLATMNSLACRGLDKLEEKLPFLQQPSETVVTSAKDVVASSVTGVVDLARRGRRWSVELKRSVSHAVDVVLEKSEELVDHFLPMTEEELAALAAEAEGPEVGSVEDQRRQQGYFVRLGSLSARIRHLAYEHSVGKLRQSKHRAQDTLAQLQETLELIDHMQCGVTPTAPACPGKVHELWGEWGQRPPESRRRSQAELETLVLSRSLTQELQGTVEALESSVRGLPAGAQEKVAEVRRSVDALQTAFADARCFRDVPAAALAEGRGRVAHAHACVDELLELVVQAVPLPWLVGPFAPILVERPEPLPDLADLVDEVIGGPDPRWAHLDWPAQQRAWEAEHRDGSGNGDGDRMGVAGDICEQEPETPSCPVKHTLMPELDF
Target sequence (Q8WTS1 whole entry, looked up): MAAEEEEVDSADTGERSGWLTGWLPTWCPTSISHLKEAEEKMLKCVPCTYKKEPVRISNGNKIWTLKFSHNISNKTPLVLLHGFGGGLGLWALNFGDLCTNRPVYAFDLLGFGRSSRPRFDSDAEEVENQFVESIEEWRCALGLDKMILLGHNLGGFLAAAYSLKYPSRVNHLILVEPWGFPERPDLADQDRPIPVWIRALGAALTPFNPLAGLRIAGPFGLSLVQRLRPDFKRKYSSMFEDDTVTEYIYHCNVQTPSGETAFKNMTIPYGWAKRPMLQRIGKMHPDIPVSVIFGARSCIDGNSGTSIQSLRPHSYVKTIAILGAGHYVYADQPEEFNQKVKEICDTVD
Active calls of the source: *; i = inactive; ? = inconclusive; . = no result shown; + = active, no number.

SMILES	H9c2 protect	Myeloid diff 2	Rtt109 Vps75	DAGLB inhibitor	HGIII-sPLA2 inh	ABHD5-PLIN5 inh
Cc1ccc(CS(=O)(=O)c2ccc(C(=O)N3CCN(c4ccccn4)CC3)cc2[N+](=O)[O-])cc1	8	+	2	-1	-5	-2
O=C(CCc1ccccc1)N[C@H]1[C@H](OC(=O)c2cnccn2)CCC[C@@]12C(=O)N(Cc1ccccc1)c1ccccc12	.	.	.	.	-10	.
COc1ccccc1/C=N/NC(=O)c1nnn(-c2nonc2N)c1-c1cccs1	-3	i	-7	-2	.	-5
COc1ccc(Nc2nc(Cl)c(C=O)s2)cc1	-7	+	7	-2	.	-1
O=C(Nn1cnnc1)c1ccc([N+](=O)[O-])cc1Cl	1	i	-1	-1	21*	2
Cn1c(/C=C/c2ccc(Cl)cc2)c([N+](=O)[O-])c(=O)n(C)c1=O	-7	?	5	2	2	22*
c1ccc(-c2nnc(-c3ccccc3)nn2)cc1	-10	i	.	.	7	-9
CCOc1ccc2ccccc2c1CNCCCN1CCOCC1	2	i	.	1	5	6
Cc1cc(=O)oc2c(C)c(OCC(=O)N3CCN(c4cccc(Cl)c4)CC3)ccc12	4	i	-7	1	-14	10
Cc1cccc2cc3c(N)c(C(=O)Nc4ccc(N5CCOCC5)cc4)sc3nc12	-12	i	13	14	3	0
Cc1cccn2c(=O)c3cc(C(=O)NC4CCCCC4C)n(C)c3nc12 (centres undefined)	4	+	-9	0	-7	-4
Cc1ccc(NC(=O)COC(=O)Cc2c[nH]c3ccccc23)cc1	-3	i	.	0	-101	-6
Cc1c(C(c2ccccc2)c2c(C)n(C)n(-c3ccccc3)c2=O)c(=O)n(-c2ccccc2)n1C	-5	i	-1	-2	3	-3
COCCCn1c(-c2ccc(Cl)cc2)n[nH]c1=S	-3	i	1	-3	14	-1
COc1cc(-c2cc(NC=O)c3ncc(-c4ccccc4)n3c2)cc(OC)c1OC	96*	i	.	.	1	-4
COc1ccc2o/c(=N/NC(=O)c3cccs3)c(C(N)=O)cc2c1	54*	i	12	-2	4	3
O=c1[nH]c(N2CCN(Cc3ccccc3)CC2)nc2c1CCC2	4	i	4	.	4	0
O=C(N/N=C/C(Br)=C/c1ccccc1)c1cnccn1	-9	+	0	-3	2	17
Cc1oc(-c2ccc(Cl)cc2)nc1CN1CCCC(C(=O)N2CCN(C(=O)c3ccco3)CC2)C1 (centres undefined)	-16	+	10	0	-10	0
Cc1ccc2oc(=O)n(CCOc3ccccc3C)c2c1	-2	i	?	-14	-6	4
O=C(COc1cccc2c1CCNC2=O)Nc1ccc(Cl)cc1	64*	i	-14	0	1	6
COc1cc2c(cc1OC)C(COc1ccc3c(C)cc(=O)oc3c1)N(C(=O)c1ccco1)CC2 (centres undefined)	58*	i	-14	-2	0	3
CC[n+]1c(/C=C/Nc2ccccc2)oc2ccc(OC)cc21	-14	+	-2	-1	2	-3
CCOC(=O)CCC(=O)N(CCN(C(=O)CCC(=O)OCC)c1ccccc1)c1ccccc1	1	i	-7	-2	-3	1
CCN1CC=C2C(C#N)=C(N)C(C#N)(C#N)C(c3cc(Cl)ccc3Cl)C2C1 (centres undefined)	12	+	-121	-2	-19	-4
SMILES	H9c2 protect	Myeloid diff 2	Rtt109 Vps75	DAGLB inhibitor	HGIII-sPLA2 inh	ABHD5-PLIN5 inh
COc1ccc(C(=O)Nc2ccc(C(F)(F)F)n(C)c2=O)cc1	-1	i	.	-2	5	-3
CC(C)N1CCc2c(sc(NC(=S)NC(=O)c3ccccc3)c2C#N)C1	-1	+	-42	-1	-6	-2
O=C(C=P(c1ccccc1)(c1ccccc1)c1ccccc1)c1ccccc1-c1ccccc1C(=O)C=P(c1ccccc1)(c1ccccc1)c1ccccc1	-19	?	8	5	-8	26*
COc1cccc(-c2cc3nc(NCc4cccnc4)n(C)c(=O)c3s2)c1	8	i	.	.	-4	6
CCCCCCn1nc(C(=O)OCC(=O)c2c(N)n(C)c(=O)n(C)c2=O)c2ccccc2c1=O	38	i	6	-4	1	-3
COc1ccccc1NC(=O)CSc1nnc(CC(=O)Nc2ccccc2)n1C	4	i	-9	3	-3	4
